Assay outcomes (PubChem)
IL1B secr inh = qHTS for Inhibitors of Inflammasome Signaling: IL-1-beta AlphaLISA Primary Screen; THP-1 LPS/ATP IL-1B secretion, AlphaLISA, 16 h; stronger effect = lower value; activity change, % at 57.5 µM; 4.7% of 360,000 active; AID 743279, 2014; in the data active = activity change below about -50%; inconclusive = mostly about -30% to -49%
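THP-1 cells pretreated 1 hr with compounds (up to 57.5 uM final), then stimulated with LPS (250 ng/mL final) plus ATP (1.25 mM final); secreted IL-1B measured by AlphaLISA after 16 hr, decreased signal indicating inhibition.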
HT1080 IDH1KD tx = qHTS for induction of synthetic lethality in tumor cells producing 2HG: qHTS for the HT-1080-IDH1KD cell line. HT-1080 IDH1 knockdown viability, ATP luminescence, 48 h. Potency, µM (top dose mostly 46.1 µM), actives largely listed as cytotoxic. 2% of 360,000 active
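Using the IDH1-knockdown HT-1080 line run in the same batch and compound series as the NT line, viability after 48 h at 37 °C was determined by CellTiter-Glo luminescence and expressed as % activity.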
TDP1 cell CPT = qHTS for Inhibitors of human tyrosyl-DNA phosphodiesterase 1 (TDP1): qHTS in cells in presence of CPT | AID 686979, 2013 | Potency, µM (series often up to 46.2 µM), usual class: inhibitors | chicken DT40 Tdp1-/-;hTDP1 cells + 20 nM CPT, ATP luminescence, 48 h | 12% of 420,000 active; note: nearly all actives have a fitted effect of over 55% in size
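Chicken DT40 Tdp1-/- cells stably complemented with human TDP1 were seeded at 400 cells/well in medium containing 20 nM camptothecin, exposed to pin-transferred compounds, and grown at 37 °C for at least 48 hr. Viability was read as ATP luminescence.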
HT1080NT lethal = qHTS for induction of synthetic lethality in tumor cells producing 2HG: qHTS for the HT-1080-NT fibrosarcoma cell line; HT-1080-NT fibrosarcoma viability, CellTiter-Glo ATP luminescence, 48 h; Potency, µM (highest dose often 46.1 µM), actives largely listed as cytotoxic; 1.6% of 360,000 active; AID 686970, 2013;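 note: NT is the 2HG producing partner of a matched IDH1 knockdown line; nearly all actives have a fitted effect of over 55% in size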
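A 48-hour cytotoxicity screen used HT-1080-NT cells plated 2 hours before compound delivery. ATP-based CellTiter-Glo luminescence measured viability, normalized to DMSO and no-cell controls.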
DT40 TDP1 no CPT = qHTS for Inhibitors of human tyrosyl-DNA phosphodiesterase 1 (TDP1): qHTS in cells in absence of CPT; DT40 Tdp1-/- hTDP1 cells, no CPT, ATP luminescence, 48 h; 15% of 420,000 active; AID 686978, 2013; Potency, µM (highest dose often 46.2 µM), most hits filed as inhibitors; note: nearly all actives have a fitted effect of over 55% in size
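Chicken DT40 Tdp1-/- cells complemented with human TDP1, screened without camptothecin (DMSO vehicle only), 400 cells/well. Compounds pin-transferred, cells incubated at 37 °C for at least 48 hr. Growth read as ATP-dependent luminescence (CellTiter-Glo, 30 min at RT).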
Large screens that a line does not name were inactive. A selection: hits, their analogues and other compounds. The true share with any hit is near 19%. Unless noted, calls come from the whole dose curve; as a rule, active = well fitted curve in the direction sought with a large enough effect; inconclusive = small, poorly fitted or top-dose-only effect, or another doubt; inactive = no such curve, though single readings can be large; an effect the other way counts as inactive or inconclusive.

CCN(C[C@H]1N[C@@](C)(C(=O)OC)[C@H]2C(=O)N(Cc3ccccc3)C(=O)[C@@H]12)C(=O)Nc1ccc(C)cc1	DT40 TDP1 no CPT inconclusive
CCCCCCn1c(=O)c(C(=O)Nc2nc(CC(=O)OCC)cs2)c(O)c2ccccc21	TDP1 cell CPT 3.66µM, DT40 TDP1 no CPT 3.66µM
CC1CN(C)C(C)(C)CC1(O)c1ccccc1 (centres undefined)	none
Clc1cccc(N2Cc3cc(N4CCOCC4)ccc3-n3nncc3C2)c1	HT1080 IDH1KD tx inconclusive, TDP1 cell CPT 18.4µM, DT40 TDP1 no CPT inconclusive
CC1CN(c2ccccc2)NC1=O (centres undefined)	TDP1 cell CPT 13µM, DT40 TDP1 no CPT inconclusive
COc1ccc(C(Nc2cccc([N+](=O)[O-])c2)P(=O)(OC(C)C)OC(C)C)cc1 (centres undefined)	TDP1 cell CPT 16.4µM, DT40 TDP1 no CPT 16.4µM
CC/C(=N\Nc1ccccc1)c1c(O)[nH]c(=O)[nH]c1=O	HT1080 IDH1KD tx 3.26µM, HT1080NT lethal inconclusive
COC(=O)C1=C(c2ccc(-c3ccccc3)c(F)c2)C[C@@H]2CC[C@H]1N2C(=O)NCc1cc(C)oc1C(F)(F)F	TDP1 cell CPT inconclusive, DT40 TDP1 no CPT 14.6µM
COCCNC(=O)Cn1cc(C(=O)c2ccccc2F)c2ccccc21	none
CCOc1ccccc1NC(=O)c1cccn(Cc2ccccc2C)c1=O	none (no result: IL1B secr inh, HT1080 IDH1KD tx, HT1080NT lethal)
C#C[C@]1(O)CC[C@H]2[C@@H]3CCC4=CC(=O)CCC4=C3C=C[C@@]21CC	TDP1 cell CPT 13.3µM, DT40 TDP1 no CPT 9.44µM (no result: IL1B secr inh, HT1080 IDH1KD tx, HT1080NT lethal)
CCCNC(=O)N1[C@H]2CC[C@@H]1C(C(=O)OC)=C(c1ccc(Cl)c(C(F)(F)F)c1)C2	TDP1 cell CPT 16.4µM, DT40 TDP1 no CPT 14.6µM
C=CCc1c(C)[nH]c(=S)c(C#N)c1C	TDP1 cell CPT inconclusive, DT40 TDP1 no CPT inconclusive
CC(C)OP(=O)(OC(C)C)C(Nc1ccccc1)c1cccc2c1OCO2 (centres undefined)	TDP1 cell CPT inconclusive, DT40 TDP1 no CPT inconclusive
CCC12CN3CC(CC)(CN(C1)C3c1c(C)[nH]c(=O)[nH]c1=O)C2=O (centres undefined)	none (no result: IL1B secr inh, HT1080 IDH1KD tx, HT1080NT lethal)
O=C(COc1ccc2ccccc2c1)N1CCN(C2CCN(Cc3ccccc3)CC2)CC1	TDP1 cell CPT 16.4µM, DT40 TDP1 no CPT inconclusive
CCOc1ccc(CN2C(=O)c3ccccc3Sc3ccc(C(=O)N4CCC5(CC4)OCCO5)cc32)cc1	TDP1 cell CPT 18.4µM, DT40 TDP1 no CPT inconclusive (no result: IL1B secr inh, HT1080 IDH1KD tx, HT1080NT lethal)
COc1ccc(OC)c(C(Nc2ccccc2)P(=O)(OC(C)C)OC(C)C)c1 (centres undefined)	TDP1 cell CPT inconclusive, DT40 TDP1 no CPT 16.4µM
O=C1C(Cl)=C(Cl)C(=O)C(Cl)=C1Cl	TDP1 cell CPT 4.61µM, DT40 TDP1 no CPT 2.91µM (no result: IL1B secr inh, HT1080 IDH1KD tx, HT1080NT lethal)
C=CCn1c(O)c(C=NC2CCN(Cc3ccccc3)CC2)c(=O)[nH]c1=O	HT1080NT lethal inconclusive
CC[C@H](OC(C)=O)C(C[C@H](C)N(C)C)(c1ccccc1)c1ccccc1	HT1080 IDH1KD tx inconclusive, TDP1 cell CPT inconclusive, HT1080NT lethal inconclusive, DT40 TDP1 no CPT 23.1µM (no result: IL1B secr inh)
CC(CN)CC(=O)O (centres undefined)	none (no result: IL1B secr inh, HT1080 IDH1KD tx, HT1080NT lethal)
Nc1cccc2c1Cc1cc([N+](=O)[O-])ccc1-2	none
COC(=O)C1=C(c2ccc(OC(F)(F)F)cc2)C[C@@H]2CC[C@H]1N2C(=O)NCCO	none
CC/C(=N\NC(=O)c1ccccc1O)c1c(O)n(C2CCCCC2)c(=O)[nH]c1=O	none
CCOc1cccc(CC(=O)NCc2ccc3c(c2)CCN3C(=O)c2cccc(C)c2)c1OCC	TDP1 cell CPT 20.6µM, DT40 TDP1 no CPT 20.6µM (no result: IL1B secr inh, HT1080 IDH1KD tx, HT1080NT lethal)
CC(=O)OC1C=CC2[C@H]3Cc4ccc(O)c5c4[C@@]2(CCN3C)C1O5 (some centres undefined)	none
